The values that follow come from article PMC7862700, “An all-to-all approach to the identification of sequence-specific readers for epigenetic DNA modifications on cytosine”.

Assay in all cases: DAPPL (digital affinity profiling via proximity ligation, sequencing); 10 mM Tris-HCl pH 7.5, 50 mM NaCl, 1 mM DTT, 4% glycerol, room temperature, 30 min; GST-TFs on glutathione beads, 16-mer random dsDNA library, 0.1% formaldehyde crosslink after washing; high values mean tight binding
One assay concerns the target T1, FLI1 (Homo sapiens, UniProt Q01543 1-452).
T1 sequence: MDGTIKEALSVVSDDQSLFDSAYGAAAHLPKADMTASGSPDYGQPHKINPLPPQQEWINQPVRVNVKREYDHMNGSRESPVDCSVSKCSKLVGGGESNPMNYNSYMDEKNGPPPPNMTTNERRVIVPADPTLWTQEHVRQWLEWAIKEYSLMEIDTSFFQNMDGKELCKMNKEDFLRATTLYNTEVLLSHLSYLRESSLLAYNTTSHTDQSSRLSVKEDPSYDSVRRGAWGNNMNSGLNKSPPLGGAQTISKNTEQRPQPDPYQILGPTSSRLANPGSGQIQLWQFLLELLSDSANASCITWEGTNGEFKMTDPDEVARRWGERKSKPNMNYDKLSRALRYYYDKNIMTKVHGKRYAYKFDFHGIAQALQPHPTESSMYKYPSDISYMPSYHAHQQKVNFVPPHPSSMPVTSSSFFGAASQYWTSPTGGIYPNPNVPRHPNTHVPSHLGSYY
The following applies: protein: recombinant; tags: N-terminal GST; dsDNA, one strand shown. An outline of the steps:
(§1)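 After expression in yeast as GST fusions, human transcription factors were bound to glutathione beads, DNA-barcoded and mixed with a tag-only sample. The pools were incubated with 200 nmole of a 16-mer random double-stranded DNA library in Tris/NaCl/DTT/glycerol buffer (30 min, room temperature), washed and crosslinked with 0.1% formaldehyde. Proximity ligation with BsaI/T4 ligase ran for 1 h at 37 °C, before PCR amplification and sequencing on an Illumina NextSeq500. Binding signal is a hexamer's read frequency for a factor divided by its frequency for the tag-only sample.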

For a further assay, the target named is T2, ELK1 (Homo sapiens, UniProt P19419 1-428).
T2 sequence: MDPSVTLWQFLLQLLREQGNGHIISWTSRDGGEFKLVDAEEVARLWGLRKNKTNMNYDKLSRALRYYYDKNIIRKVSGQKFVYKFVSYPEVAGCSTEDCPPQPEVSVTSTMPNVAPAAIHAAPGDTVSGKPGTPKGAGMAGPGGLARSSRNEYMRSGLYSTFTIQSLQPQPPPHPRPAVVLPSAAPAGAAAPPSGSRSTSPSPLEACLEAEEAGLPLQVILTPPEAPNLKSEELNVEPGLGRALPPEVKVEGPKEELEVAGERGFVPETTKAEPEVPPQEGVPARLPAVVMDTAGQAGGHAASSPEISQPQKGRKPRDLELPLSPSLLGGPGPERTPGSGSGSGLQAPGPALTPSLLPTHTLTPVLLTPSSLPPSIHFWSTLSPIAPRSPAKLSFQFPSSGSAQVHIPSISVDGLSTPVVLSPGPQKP
Particulars: protein: recombinant; tags: N-terminal GST; dsDNA, one strand shown. An outline of the steps:
as §1

In a further assay the target is T3, GABPA (Homo sapiens, UniProt Q06546 1-454).
T3 sequence: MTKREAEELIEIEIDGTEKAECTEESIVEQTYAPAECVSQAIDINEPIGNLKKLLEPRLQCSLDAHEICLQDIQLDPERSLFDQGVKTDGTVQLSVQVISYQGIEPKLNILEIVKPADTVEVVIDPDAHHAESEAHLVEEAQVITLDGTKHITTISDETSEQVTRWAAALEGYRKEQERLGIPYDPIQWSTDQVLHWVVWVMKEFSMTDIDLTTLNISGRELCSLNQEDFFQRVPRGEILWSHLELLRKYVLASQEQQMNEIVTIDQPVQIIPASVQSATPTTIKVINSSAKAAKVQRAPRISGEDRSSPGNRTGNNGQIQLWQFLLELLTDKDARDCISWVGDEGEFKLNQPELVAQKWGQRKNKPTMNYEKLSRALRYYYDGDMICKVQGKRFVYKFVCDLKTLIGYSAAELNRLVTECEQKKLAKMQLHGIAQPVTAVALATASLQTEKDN
Particulars: protein: recombinant; tags: N-terminal GST; dsDNA, one strand shown. In a few lines:
as §1

The next assay concerns the target T4, ERG (Homo sapiens, UniProt P11308 1-479).
T4 sequence: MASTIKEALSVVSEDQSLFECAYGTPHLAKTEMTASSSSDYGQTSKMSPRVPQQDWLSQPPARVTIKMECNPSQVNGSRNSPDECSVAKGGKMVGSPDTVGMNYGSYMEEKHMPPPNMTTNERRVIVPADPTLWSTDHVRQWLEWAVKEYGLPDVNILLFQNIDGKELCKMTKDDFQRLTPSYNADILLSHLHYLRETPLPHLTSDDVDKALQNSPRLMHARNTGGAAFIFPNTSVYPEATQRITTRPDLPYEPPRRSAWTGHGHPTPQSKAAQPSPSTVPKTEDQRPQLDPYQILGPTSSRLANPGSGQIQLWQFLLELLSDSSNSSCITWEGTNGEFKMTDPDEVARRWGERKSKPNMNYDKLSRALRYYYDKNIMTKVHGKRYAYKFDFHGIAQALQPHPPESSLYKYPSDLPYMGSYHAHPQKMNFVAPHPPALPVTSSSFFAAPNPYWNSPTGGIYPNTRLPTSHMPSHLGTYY
Particulars: protein: recombinant; tags: N-terminal GST; dsDNA, one strand shown. An outline of the steps:
as §1

For the next assay, the target named is ELF1 (Homo sapiens, UniProt P32519 1-619). Particulars: protein: recombinant; tags: N-terminal GST; dsDNA, one strand shown. An outline of the steps: as §1
In another assay the target is T5, EHF (Homo sapiens, UniProt Q9NZC4 1-300).
T5 sequence: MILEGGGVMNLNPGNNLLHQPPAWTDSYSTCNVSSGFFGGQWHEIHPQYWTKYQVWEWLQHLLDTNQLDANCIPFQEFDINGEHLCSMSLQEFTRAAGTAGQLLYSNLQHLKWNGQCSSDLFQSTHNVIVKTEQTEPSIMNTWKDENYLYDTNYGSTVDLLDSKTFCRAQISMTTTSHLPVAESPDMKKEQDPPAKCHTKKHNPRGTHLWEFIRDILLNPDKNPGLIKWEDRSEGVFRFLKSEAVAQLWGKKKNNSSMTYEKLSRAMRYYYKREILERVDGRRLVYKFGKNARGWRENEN
The following applies: protein: recombinant; tags: N-terminal GST; dsDNA, one strand shown. An outline of the steps: as §1

In the next assay the target is SPI1 (Homo sapiens, UniProt P17947 1-270). Particulars: protein: recombinant; tags: N-terminal GST; dsDNA, one strand shown. In a few lines: as §1
For another assay, the target named is SPIB (Homo sapiens, UniProt Q01892 1-262). Particulars: protein: recombinant; tags: N-terminal GST; dsDNA, one strand shown. In a few lines: as §1
For a further assay, the target named is T6, ELK3 (Homo sapiens, UniProt P41970 1-407).
T6 sequence: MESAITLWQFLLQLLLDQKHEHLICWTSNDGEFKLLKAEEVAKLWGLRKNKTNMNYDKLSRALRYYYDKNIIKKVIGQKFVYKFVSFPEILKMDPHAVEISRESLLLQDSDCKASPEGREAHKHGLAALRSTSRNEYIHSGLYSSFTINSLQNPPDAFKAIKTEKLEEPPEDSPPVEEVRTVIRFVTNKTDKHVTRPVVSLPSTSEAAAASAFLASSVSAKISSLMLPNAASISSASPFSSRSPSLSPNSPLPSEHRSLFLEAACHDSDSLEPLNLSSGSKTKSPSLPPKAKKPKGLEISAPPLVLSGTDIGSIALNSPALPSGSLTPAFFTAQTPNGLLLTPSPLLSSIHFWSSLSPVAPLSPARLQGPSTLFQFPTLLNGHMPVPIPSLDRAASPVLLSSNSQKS
Particulars: protein: recombinant; tags: N-terminal GST; dsDNA, one strand shown. An outline of the steps: as §1

A further assay deals with T7, FEV (Homo sapiens, UniProt Q99581 1-238).
T7 sequence: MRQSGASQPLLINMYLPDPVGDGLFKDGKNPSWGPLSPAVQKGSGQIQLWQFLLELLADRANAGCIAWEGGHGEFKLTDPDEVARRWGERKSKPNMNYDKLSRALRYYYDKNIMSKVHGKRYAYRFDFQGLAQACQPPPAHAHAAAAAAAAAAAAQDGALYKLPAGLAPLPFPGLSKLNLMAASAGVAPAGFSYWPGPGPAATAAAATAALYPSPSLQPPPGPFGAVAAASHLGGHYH
The following applies: protein: recombinant; tags: N-terminal GST; dsDNA, one strand shown. In a few lines: as §1

The target of a further assay is ETV5 (Homo sapiens, UniProt P41161 1-510). Particulars: protein: recombinant; tags: N-terminal GST; dsDNA, one strand shown. An outline of the steps: as §1
A further assay has as its target HSF1 (Homo sapiens, UniProt Q00613 1-529). The following applies: protein: recombinant; tags: N-terminal GST; chain copies: 3; dsDNA, one strand shown. In a few lines:
as §1

For another assay, the target named is T8, SPIC (Homo sapiens, UniProt Q8N5J4 1-248).
T8 sequence: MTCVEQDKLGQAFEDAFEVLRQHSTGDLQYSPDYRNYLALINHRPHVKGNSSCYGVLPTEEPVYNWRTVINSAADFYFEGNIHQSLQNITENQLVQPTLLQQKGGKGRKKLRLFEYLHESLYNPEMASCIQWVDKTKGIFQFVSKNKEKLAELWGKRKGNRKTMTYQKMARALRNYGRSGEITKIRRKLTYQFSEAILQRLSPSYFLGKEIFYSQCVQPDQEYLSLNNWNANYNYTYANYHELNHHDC
The following applies: protein: recombinant; tags: N-terminal GST; dsDNA, one strand shown. An outline of the steps:
as §1

For another assay, the target named is ELF4 (Homo sapiens, UniProt Q99607 1-663). Particulars: protein: recombinant; tags: N-terminal GST; dsDNA, one strand shown. An outline of the steps: as §1
Another assay deals with T9, ELK4 (Homo sapiens, UniProt P28324-2 1-405).
T9 sequence: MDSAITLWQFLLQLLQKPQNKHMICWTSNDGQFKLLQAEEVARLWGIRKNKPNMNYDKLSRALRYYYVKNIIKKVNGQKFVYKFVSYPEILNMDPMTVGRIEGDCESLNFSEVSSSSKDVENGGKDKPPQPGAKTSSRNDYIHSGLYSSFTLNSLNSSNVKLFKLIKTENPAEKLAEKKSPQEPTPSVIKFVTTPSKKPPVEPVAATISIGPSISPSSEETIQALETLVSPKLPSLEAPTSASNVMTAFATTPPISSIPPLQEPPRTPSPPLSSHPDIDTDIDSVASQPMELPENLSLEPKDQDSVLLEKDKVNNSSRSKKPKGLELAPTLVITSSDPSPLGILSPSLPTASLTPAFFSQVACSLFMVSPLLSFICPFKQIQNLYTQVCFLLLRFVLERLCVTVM
Particulars: protein: recombinant; tags: N-terminal GST; dsDNA, one strand shown. An outline of the steps:
as §1

Another assay deals with T10, ETV2 (Homo sapiens, UniProt O00321 1-342).
T10 sequence: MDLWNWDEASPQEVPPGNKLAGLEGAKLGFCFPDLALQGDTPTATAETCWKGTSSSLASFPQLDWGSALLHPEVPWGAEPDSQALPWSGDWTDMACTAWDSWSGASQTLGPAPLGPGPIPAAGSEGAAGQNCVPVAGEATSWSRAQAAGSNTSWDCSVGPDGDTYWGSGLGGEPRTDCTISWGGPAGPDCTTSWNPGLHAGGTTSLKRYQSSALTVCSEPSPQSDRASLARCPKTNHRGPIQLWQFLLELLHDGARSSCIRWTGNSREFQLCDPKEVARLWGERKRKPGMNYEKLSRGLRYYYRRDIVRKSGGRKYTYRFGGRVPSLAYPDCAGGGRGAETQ
Particulars: protein: recombinant; tags: N-terminal GST; dsDNA, one strand shown. An outline of the steps:
as §1

The next assay concerns the target T11, ELF3 (Homo sapiens, UniProt P78545 1-371).
T11 sequence: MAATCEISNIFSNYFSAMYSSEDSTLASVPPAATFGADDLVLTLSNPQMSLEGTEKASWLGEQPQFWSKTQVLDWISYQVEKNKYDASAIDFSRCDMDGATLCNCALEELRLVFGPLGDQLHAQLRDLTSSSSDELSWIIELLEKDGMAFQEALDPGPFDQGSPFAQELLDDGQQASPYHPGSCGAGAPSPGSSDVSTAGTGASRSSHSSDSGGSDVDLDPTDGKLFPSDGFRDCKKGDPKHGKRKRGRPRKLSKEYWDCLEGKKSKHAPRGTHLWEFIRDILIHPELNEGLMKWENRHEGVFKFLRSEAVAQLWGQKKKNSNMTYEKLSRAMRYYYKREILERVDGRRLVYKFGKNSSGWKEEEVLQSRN
The following applies: protein: recombinant; tags: N-terminal GST; dsDNA, one strand shown. In a few lines:
as §1

The next assay concerns the target CRX (Homo sapiens, UniProt O43186 1-299). The following applies: protein: recombinant; tags: N-terminal GST; dsDNA, one strand shown. In a few lines:
as §1

The next assay deals with ETV1 (Homo sapiens, UniProt P50549 1-477). Particulars: protein: recombinant; tags: N-terminal GST; dsDNA, one strand shown. In a few lines:
as §1

CRX, sequence (O43186 whole entry): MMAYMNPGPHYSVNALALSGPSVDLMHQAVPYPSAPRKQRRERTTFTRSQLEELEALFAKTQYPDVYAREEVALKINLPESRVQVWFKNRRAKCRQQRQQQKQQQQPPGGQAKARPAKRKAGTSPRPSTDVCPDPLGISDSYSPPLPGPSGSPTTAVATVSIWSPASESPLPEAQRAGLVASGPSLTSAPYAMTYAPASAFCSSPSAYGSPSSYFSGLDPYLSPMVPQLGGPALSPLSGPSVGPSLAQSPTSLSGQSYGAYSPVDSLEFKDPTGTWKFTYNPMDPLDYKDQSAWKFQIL
ETV5, sequence (P41161 whole entry): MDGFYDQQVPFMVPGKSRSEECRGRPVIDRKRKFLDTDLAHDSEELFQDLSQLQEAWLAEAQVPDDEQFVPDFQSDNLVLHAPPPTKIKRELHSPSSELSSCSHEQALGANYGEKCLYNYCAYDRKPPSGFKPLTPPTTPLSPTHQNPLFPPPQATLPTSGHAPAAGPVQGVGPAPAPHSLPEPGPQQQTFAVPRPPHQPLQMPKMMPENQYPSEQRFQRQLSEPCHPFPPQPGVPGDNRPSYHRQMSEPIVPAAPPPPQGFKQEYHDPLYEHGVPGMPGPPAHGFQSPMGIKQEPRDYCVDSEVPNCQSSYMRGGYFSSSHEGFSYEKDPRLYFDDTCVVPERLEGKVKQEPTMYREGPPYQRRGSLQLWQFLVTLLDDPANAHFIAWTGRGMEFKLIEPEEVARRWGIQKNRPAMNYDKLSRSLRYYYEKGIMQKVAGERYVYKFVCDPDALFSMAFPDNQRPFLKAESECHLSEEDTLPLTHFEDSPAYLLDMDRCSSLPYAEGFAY
ELF1, sequence (P32519 whole entry): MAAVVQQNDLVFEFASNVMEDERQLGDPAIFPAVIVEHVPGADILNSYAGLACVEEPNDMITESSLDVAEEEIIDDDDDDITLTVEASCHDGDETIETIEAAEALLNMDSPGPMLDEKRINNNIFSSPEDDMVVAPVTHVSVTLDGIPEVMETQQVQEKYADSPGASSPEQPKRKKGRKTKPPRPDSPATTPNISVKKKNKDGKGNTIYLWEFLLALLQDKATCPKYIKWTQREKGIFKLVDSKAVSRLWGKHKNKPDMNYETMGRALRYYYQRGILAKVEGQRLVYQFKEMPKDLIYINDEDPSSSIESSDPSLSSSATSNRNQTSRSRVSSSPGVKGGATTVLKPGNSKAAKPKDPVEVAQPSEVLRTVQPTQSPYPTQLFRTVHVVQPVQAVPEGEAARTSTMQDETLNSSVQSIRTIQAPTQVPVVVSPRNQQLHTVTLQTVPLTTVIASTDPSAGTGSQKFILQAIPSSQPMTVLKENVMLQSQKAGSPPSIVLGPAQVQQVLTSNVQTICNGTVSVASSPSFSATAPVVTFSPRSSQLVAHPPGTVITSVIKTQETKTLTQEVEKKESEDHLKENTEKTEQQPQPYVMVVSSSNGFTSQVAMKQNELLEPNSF
ELF4, sequence (Q99607 whole entry): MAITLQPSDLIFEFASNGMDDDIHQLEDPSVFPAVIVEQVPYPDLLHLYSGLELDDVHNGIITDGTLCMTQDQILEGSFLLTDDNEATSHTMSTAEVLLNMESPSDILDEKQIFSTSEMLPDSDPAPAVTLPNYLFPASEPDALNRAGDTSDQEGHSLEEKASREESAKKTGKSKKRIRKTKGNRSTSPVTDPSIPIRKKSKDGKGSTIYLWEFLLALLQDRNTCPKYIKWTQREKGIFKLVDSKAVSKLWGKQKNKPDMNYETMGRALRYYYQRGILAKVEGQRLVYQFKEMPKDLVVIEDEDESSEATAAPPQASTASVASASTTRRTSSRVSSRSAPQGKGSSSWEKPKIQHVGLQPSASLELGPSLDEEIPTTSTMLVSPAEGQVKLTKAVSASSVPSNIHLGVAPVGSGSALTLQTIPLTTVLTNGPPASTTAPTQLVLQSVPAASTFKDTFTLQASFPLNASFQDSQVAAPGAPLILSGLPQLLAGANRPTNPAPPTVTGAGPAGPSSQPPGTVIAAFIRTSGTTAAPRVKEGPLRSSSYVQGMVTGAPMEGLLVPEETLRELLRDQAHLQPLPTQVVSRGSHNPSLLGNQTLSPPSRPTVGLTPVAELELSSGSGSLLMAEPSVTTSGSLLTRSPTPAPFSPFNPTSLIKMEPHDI
ETV1, sequence (P50549 whole entry): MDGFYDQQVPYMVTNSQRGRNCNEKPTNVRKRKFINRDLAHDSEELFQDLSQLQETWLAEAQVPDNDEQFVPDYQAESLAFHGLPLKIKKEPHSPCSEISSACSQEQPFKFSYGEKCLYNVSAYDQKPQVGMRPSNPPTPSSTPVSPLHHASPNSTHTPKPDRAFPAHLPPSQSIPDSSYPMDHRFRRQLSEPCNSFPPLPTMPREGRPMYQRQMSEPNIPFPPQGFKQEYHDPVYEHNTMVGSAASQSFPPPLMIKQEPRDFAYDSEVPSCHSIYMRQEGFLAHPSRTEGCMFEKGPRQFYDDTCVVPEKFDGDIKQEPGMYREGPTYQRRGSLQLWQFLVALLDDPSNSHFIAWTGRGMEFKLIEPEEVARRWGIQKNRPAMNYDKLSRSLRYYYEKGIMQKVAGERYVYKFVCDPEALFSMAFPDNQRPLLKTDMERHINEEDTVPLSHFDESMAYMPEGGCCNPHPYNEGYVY
HSF1, sequence (Q00613 whole entry): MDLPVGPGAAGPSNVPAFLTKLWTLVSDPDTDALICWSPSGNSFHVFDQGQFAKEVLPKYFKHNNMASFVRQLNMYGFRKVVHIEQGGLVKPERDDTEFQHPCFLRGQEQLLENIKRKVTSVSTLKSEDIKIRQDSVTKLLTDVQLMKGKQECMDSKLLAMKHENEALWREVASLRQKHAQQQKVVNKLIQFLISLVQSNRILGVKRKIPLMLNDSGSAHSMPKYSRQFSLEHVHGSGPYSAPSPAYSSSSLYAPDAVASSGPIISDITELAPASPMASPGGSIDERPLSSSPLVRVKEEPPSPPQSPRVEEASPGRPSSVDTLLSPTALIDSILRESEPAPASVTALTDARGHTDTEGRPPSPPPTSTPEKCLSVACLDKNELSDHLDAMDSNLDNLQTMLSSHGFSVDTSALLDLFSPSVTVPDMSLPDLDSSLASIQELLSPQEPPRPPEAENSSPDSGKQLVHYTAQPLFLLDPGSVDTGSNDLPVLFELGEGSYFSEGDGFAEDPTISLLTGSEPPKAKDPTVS
SPIB, sequence (Q01892 whole entry): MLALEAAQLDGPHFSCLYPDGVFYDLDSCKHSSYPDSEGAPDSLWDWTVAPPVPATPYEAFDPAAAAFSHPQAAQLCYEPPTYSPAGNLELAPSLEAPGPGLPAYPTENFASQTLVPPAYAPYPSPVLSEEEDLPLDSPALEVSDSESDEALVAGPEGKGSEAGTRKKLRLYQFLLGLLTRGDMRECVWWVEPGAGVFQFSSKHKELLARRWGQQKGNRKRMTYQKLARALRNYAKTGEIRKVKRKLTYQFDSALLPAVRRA

Consider TTCCTC, for which the binding signal with FLI1 was 2.26 fold enrichment (6-mer frequency, TF over GST control); in the assay with ELK1, 2.09 fold enrichment (6-mer frequency, TF over GST control); in the assay with GABPA, 2.1 fold enrichment (6-mer frequency, TF over GST control); with ERG, 2.21 fold enrichment (6-mer frequency, TF over GST control); with ELF1, 2.12 fold enrichment (6-mer frequency, TF over GST control); in the assay with EHF it was 2.32 fold enrichment (6-mer frequency, TF over GST control). Further, the binding signal in the assay with SPI1 was 4.31 fold enrichment (6-mer frequency, TF over GST control); with SPIB, 2.26 fold enrichment (6-mer frequency, TF over GST control); in the assay with ELK3, 2.3 fold enrichment (6-mer frequency, TF over GST control); with FEV it was 2.13 fold enrichment (6-mer frequency, TF over GST control); with ETV5, 2.47 fold enrichment (6-mer frequency, TF over GST control); in the assay with HSF1 it was 1.61 fold enrichment (6-mer frequency, TF over GST control). The binding signal with SPIC is 2.72 fold enrichment (6-mer frequency, TF over GST control); with ELF4, 2.16 fold enrichment (6-mer frequency, TF over GST control); with ELK4, 2.1 fold enrichment (6-mer frequency, TF over GST control); in the assay with ETV2, 2.39 fold enrichment (6-mer frequency, TF over GST control); in the assay with ELF3 it was 2.06 fold enrichment (6-mer frequency, TF over GST control); in the assay with CRX, 1.43 fold enrichment (6-mer frequency, TF over GST control). In addition, in the assay with ETV1, the binding signal is 2.27 fold enrichment (6-mer frequency, TF over GST control).
